# Compound activity: PubChem BioAssay, Sanford-Burnham Center for Chemical Genomics
# CYP2C19 activ = human CYP2C19 activators, primary screen, biochemical, luminescence | AID 1025, 2008 | recombinant CYP2C19, luciferin-H EGE luminescence; active compounds read high; 0 = fully inhibited enzyme, 1 = untreated enzyme | Cytochrome P450 2C19 (Homo sapiens), P33261 | activation factor at 5 µM | 96,000 tested, under 10 active;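 active = activation factor of at least 2 at 5 µM in the primary screen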;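 note: 0 = wells with 2.5 mM tranylcypromine and 1 = vehicle-only wells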
# CYP2C9 inhib = blockers of cytochrome P450 2C9 activity – biochemical, luminescence, ADME assay, primary screen; P11712; AID 777, 2007; inhibition, % at 5 µM; CYP2C9 Supersomes, luciferin-H conversion; actives 20% (n = 96,000);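 active = blocking of liver enzyme CYP2C9 beyond about 50% at 5 µM, limit read from the data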
# PTK2B oligo ant = antagonists of Pyk2 self-association, primary screen, Q293 cells, FERM NanoBiT luminescence, HTS; Protein-tyrosine kinase 2-beta (Homo sapiens), Q14289; active compounds read low; z-score (the deposit names both 25 µM and 10 µM); actives 0.83% (n = 99,000);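 active = Z-score of -3 or lower, scaled per plate to the spread of control and sample wells; inactive = z-score above -3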;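 note: negative z-score means lost luminescence so less FERM oligomerization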
# Target sequence (Q14289 whole entry, looked up): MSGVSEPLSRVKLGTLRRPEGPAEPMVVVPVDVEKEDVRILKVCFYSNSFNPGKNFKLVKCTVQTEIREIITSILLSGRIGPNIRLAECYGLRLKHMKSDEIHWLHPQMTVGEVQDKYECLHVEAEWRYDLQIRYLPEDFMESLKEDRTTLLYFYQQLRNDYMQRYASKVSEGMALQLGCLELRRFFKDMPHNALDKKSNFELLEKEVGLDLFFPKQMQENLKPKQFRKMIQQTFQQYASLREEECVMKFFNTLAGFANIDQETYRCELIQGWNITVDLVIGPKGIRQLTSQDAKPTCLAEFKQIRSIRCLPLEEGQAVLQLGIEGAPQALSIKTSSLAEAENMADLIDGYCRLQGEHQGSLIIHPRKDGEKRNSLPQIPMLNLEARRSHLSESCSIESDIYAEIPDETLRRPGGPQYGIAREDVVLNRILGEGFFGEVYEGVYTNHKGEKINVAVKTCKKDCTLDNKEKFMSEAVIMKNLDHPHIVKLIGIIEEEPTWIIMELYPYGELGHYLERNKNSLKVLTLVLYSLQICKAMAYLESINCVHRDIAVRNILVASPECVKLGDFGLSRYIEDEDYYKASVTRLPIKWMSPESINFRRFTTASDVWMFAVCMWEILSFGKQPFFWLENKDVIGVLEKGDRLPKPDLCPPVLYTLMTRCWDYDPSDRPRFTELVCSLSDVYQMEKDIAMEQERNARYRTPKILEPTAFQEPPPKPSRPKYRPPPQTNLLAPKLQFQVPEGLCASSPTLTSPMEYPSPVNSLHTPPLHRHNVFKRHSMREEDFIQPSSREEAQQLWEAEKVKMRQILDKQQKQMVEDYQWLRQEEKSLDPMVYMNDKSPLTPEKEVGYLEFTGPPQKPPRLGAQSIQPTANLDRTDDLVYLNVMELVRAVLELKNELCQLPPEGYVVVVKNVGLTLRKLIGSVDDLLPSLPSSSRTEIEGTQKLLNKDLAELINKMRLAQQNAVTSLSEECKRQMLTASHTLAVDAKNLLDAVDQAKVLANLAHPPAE
# CYP2C19 inh = blockers of cytochrome P450 2C19 activity – biochemical, luminescence, ADME assay, primary screen | P33261 | CYP2C19 Supersomes, luciferin-H EGE luminescence, 30 min | inhibition, % at 5 µM | actives 21% (n = 96,000);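 active = CYP2C19 inhibition above a set limit at 5 µM in the primary screen, cut at about 50% in these data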;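 note: plate controls were negative control wells for no effect and 2.5 mM tranylcypromine positive control for full effect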
# CYP2C9 activ = human CYP2C9 activators, primary screen, biochemical, luminescence; recombinant CYP2C9, luciferin-H conversion; active compounds read high; factor 1 = untreated enzyme, 0 = blocked; activation factor at 5 µM; actives 1.4% (n = 96,000); AID 1024, 2008;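 active = activation factor of 2 or more for CYP2C9 at a 5 µM dose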;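 note: 0 = sulfaphenazole-blocked wells and 1 = vehicle-only wells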
# * marks the source's active call; other numbers are inactive results; / = no result given. Compounds with a hit are over-represented: about 28% of the library has one in this group of screens.
SMILES,CYP2C19 activ,CYP2C9 inhib,PTK2B oligo ant,CYP2C19 inh,CYP2C9 activ
CC(C)NS(=O)(=O)c1ccc(OCC(N)=O)c(Cl)c1,0.5,24,-0.08,49,0.8
Cc1ccc(NC(=O)c2cc([N+](=O)[O-])ccc2NCc2cccnc2)cc1Cl,0.2,92*,-3.7*,85*,0.1
O=C(O)CCn1c(SCc2ccccc2)nc2ccccc21,1,8,0.65,3,0.9
O=C(Nc1ccc(Cl)cc1)OCc1cc(-c2ccccc2Cl)on1,0.9,0,-0.16,10,1
S=C(c1ccc2c(c1)OCO2)N1CCCC1,0.6,2,-0.08,41,1
CN1C2CCC1/C(=C\c1ccccc1)C(=O)/C2=C\c1ccccc1,0.6,-124,-1.2,40,2.2*
COc1ccc(CNC(=S)Nc2cc(C)ccc2C)cc1,0,16,-0.48,98*,0.8
Cc1cnn(C(=O)c2ccccc2Br)c1,0.7,-8,/,30,1.1
C=CCNC(=O)NC(=O)COC(=O)COc1ccc(Br)cc1F,1,0,0.78,-3,1
Cc1cccc2cc(CN(CCCO)C(=O)Nc3cccc(Cl)c3)c(=O)[nH]c12,0.3,81*,-0.64,71*,0.2
N#CCCN1CCN(C(=S)c2ccc(-c3ccc(Cl)cc3)o2)CC1,0.4,24,0.43,62*,0.8
COc1ccc(OC)c(NC(=O)C(=O)N/N=C/c2ccccc2[N+](=O)[O-])c1,0.9,-119,-0.67,7,2.2*
CCn1nnnc1SCC(=O)Nc1nc(-c2cccs2)cs1,/,/,-1.1,/,/
C#CCSc1nc(-c2ccccc2)cc(C(F)(F)F)c1C#N,1.1,2,-0.6,-5,1
Cc1c(Cl)c([N+](=O)[O-])nn1CC(=O)NC(C)C1CC2CCC1C2 (stereo not drawn),0.4,24,0.94,59*,0.8
CC(C)C1Oc2ccccc2N(CC(=O)N(Cc2ccncc2)Cc2ccco2)C1=O (stereo not drawn),/,/,-0.36,/,/
COCc1cc(C)nc2sc(C(=O)N3CCCC3)c(N)c12,0.9,16,0.71,14,0.8
c1csc(C2=Nn3c(nnc3-c3ccncc3)SC2)c1,0.9,29,-1.3,12,0.7
CN(C)c1ccc(C(c2nnnn2CCOC(=O)Nc2ccc(Cl)cc2)N2CCOCC2)cc1 (stereo not drawn),0.1,87*,0.01,93*,0.1
CCOC(=O)c1c(N)sc2c1CCC(C)C2 (stereo not drawn),0.9,6,1.5,9,0.9
Cn1cnnc1SCc1ccc(C#N)cc1,1,-36,0.5,-4,1.4
CCCCc1n[nH]c2c1/C(=N/O)CC(c1ccccc1)C2 (stereo not drawn),0.6,18,-2.7,40,0.8
Cc1cc(C)nc(N2CCCC(C(=O)NC(C)CCc3ccco3)C2)n1 (stereo not drawn),0.3,59*,0.49,74*,0.4
Cc1nn(C(C)C(=O)Nc2ccc(Cl)cn2)c(C)c1[N+](=O)[O-] (stereo not drawn),0.3,22,-0.45,74*,0.8
C=CCOC(=O)C1=C(C)NC(=O)NC1c1ccc(Cl)cc1 (stereo not drawn),0,66*,/,100*,0.3
SMILES,CYP2C19 activ,CYP2C9 inhib,PTK2B oligo ant,CYP2C19 inh,CYP2C9 activ
Nc1ncc2c(n1)CC(c1ccco1)CC2=O (stereo not drawn),0.9,-2,0.54,11,1
O=C(NCc1ccccn1)/C(=N/O)c1ccccc1,1,-5,-0.66,3,1.1
COc1ccc(NC(=O)CN2CCC3(O)CCCCC3C2c2cc(OC)ccc2OC)cc1 (stereo not drawn),0.3,80*,-0.21,71*,0.2
Cc1nc(-c2cccc(NS(=O)(=O)c3ccccc3)c2)cs1,0,77*,0.07,97*,0.2
Cc1oc2cc(O)cc(C)c2c(=O)c1-c1cnn(-c2ccccc2)c1,0.8,-92,-3.8*,25,1.9
CCOC(=O)c1c2n(c3c(NCc4ccccc4)ncnc13)CCCC2,0.7,77*,-0.29,26,0.2
Fc1ccccc1Cc1nnc2n1N=C(c1ccc(Cl)cc1)CS2,0.7,56*,0.52,33,0.4
c1ccc(OCCCc2nc(-c3cccnc3)no2)cc1,0.4,35,-1.2,64*,0.7
COc1cc(C2C(C(=O)c3ccco3)=C(O)C(=O)N2c2cc(C)on2)cc(Br)c1O (stereo not drawn),1,60*,-0.11,0,0.4
CSc1ccc(CNc2ccccn2)cc1,0.4,14,0.18,63*,0.9
N/C(=N\OC(=O)c1cc(Cl)ccc1Cl)c1cccnc1,0.3,34,-0.67,72*,0.7
COc1cc(OC)cc(-n2nnnc2SCC(=O)N2CCCc3ccccc32)c1,0.5,22,-0.74,49,0.8
Cc1ccccc1C(=O)c1c[nH]c(C(=O)NCCCn2ccnc2)c1,0.3,93*,0.63,67*,0.1
CC(C)c1cc(C(=O)Nc2cccc(C(F)(F)F)c2)no1,0.9,16,-0.68,12,0.8
Cc1ccc(C(=O)C2CCN(CC(=O)Nc3ccc4c(c3)OCCO4)CC2)cc1,0.8,62*,-0.77,23,0.4
Oc1ccc(-c2nc3ncccn3c2Nc2ccc3c(c2)OCCO3)cc1,0.5,70*,0.28,48,0.3
O=C1c2ccccc2NC(c2ccccc2)N1/N=C/c1ccccc1 (stereo not drawn),0.7,87*,-0.9,34,0.1
CC1=C(C(=O)Nc2ccc(Cl)cc2)C(c2ccncc2)C(C#N)=C(SCC(N)=O)N1 (stereo not drawn),0.6,65*,0.55,37,0.4
COc1cc(NC(=O)c2ccco2)c(OC)cc1NC(=O)CCC(=O)Nc1cc(C)cc(C)c1,0.6,66*,-1.7,36,0.3
Clc1ccc(-c2noc(CCCc3ccccc3)n2)cc1,1,-7,1.1,-2,1.1
O=C(NC1CC2CCCC(C1)N2Cc1ccco1)NC12CC3CC(CC(C3)C1)C2 (stereo not drawn),1.2,-5,0.8,-20,1.1
COc1ccc(C2C(C#N)=C(SC)NC3=C2C(=O)CC(C)(C)C3)cc1 (stereo not drawn),0.5,73*,-2.6,50,0.3
CC1CC(C)CN(S(=O)(=O)c2ccccc2[N+](=O)[O-])C1 (stereo not drawn),/,/,-0.65,/,/
Cc1cc(NC(=O)c2ccc3c(c2)OCO3)ccc1NC(=O)c1ccco1,/,/,-0.55,/,/
